High-throughput results as filed in PubChem BioAssay.
A selection: hits, their analogues and other compounds. The true share with any hit is near 1.7%.
GLP1R inv ag: GLP-1 receptor (human) inverse agonism | HEK293 GLP-1R CRE-luciferase, luminescence, 24 h; GLP-1R form is constitutively active | P43220 | Potency, µM (doses to about 38.3 µM), without a hit: at the highest dose activity change, negative = inhibition, usual class: inhibitors | 410,000 tested, 1.6% active; also: % is scaled to controls: 0 for no effect and ±100 for the full control effect; nearly all actives have a fitted effect of over 55% in size
Target sequence (P43220 whole entry, looked up): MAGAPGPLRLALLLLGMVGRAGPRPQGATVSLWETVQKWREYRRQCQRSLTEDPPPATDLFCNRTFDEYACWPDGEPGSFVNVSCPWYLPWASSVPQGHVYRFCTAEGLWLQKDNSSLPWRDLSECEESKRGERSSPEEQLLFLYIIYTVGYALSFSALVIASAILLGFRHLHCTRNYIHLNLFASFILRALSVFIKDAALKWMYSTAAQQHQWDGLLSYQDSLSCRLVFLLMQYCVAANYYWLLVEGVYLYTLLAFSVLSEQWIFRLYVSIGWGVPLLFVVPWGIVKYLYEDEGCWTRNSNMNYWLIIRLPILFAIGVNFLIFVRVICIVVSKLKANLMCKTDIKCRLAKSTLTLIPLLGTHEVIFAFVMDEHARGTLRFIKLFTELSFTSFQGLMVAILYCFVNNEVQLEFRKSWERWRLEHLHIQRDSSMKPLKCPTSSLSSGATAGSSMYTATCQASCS
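Inverse agonists were sought by their lowering of basal cAMP reporter luciferase output in HEK293 cells stably carrying constitutively active human GLP-1R, after 24 h compound treatment.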
RGS4 inh: inhibitors of human regulator of G protein signaling 4; P49798; 390,000 tested, 0.039% active; Potency, µM (doses to about 114 µM), for the others: top-dose activity change, negative = inhibition, most hits filed as inhibitors; Transcreener GDP fluorescence polarization, RGS4-accelerated GTP hydrolysis; also: % is scaled to controls: 0 for no effect and ±100 for the full control effect; nearly all actives have a fitted effect of over 75% in size
Target sequence (P49798 whole entry, looked up): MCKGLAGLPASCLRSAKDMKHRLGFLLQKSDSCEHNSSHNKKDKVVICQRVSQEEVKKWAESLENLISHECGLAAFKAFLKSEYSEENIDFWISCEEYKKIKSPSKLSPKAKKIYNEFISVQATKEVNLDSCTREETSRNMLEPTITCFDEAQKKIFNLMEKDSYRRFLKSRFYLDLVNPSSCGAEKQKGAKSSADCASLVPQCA
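MLSMR compounds (23 nl, pin-transferred) preincubated 10 min at room temperature with a 500nM (2x) first reagent, then RGS4 at 900nM (2x) plus Transcreener GDP mix added; fluorescence polarization (620/688 nm) read before and after 90 min at 30 °C.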
PTHR1 agonist: agonists of human PTHR1 parathyroid hormone receptor; HEK293 GP2 PTHR1 cells, GloSensor cAMP luminescence, 1 h; Potency, µM (doses to about 115 µM), without a hit: at the highest dose activation, most hits filed as activators; 410,000 tested, 0.075% active; AID 743266; also: nearly all actives have a fitted effect of over 55% in size
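HEK-293-derived GP2 cells expressing PTHR1 and a GloSensor cAMP reporter, 3,000/well, plated overnight, given luciferin plus IBMX (each 0.5 mM as added) for 1 h at 37 °C, then compound for 1 h at 37 °C. Luminescence was read after 15 min at room temperature.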
GLP1R ag: GLP-1 receptor (human) agonism | 380,000 tested, 0.007% active | P43220 | HEK293 GLP-1R CRE-luciferase, luminescence, 4-6 h; cells express a hypersensitive GLP-1R form | Potency, µM (highest dose often 45.6 µM), for the others: at the top dose activation, actives largely listed as activators; also: % of control where 0% means no effect
HEK293 tox: cytotoxic in the GLP-1 receptor inverse agonist counter-screen | 410,000 tested, 0.13% active | AID 624418 | HEK293 cAMP-luciferase reporter cells, luminescence, 24 h | Potency, µM (series often up to 38.3 µM), inactives show at the highest dose activity change, negative = inhibition, usual class: inhibitors;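 also: loss of luciferase light is scored as toxicity; % is scaled to controls: 0 for no effect and ±100 for the full control effect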
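Cells in DMEM/10% Nu serum/1% pen-strep, 1536-well format. Pre-incubated 12 h, dosed with 23 nL compound, incubated a further 24 h. Luciferase detection, 12 min at room temp, luminescence.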
The depositor's hits bear a star; i = inactive; ? = inconclusive; · = no result given; [ ] = another dose, or the depositor's remark. Calls follow the shape of the dose curve; as a rule, active = well fitted curve in the direction sought with a large enough effect; inconclusive = small, poorly fitted or top-dose-only effect, or another doubt; inactive = no such curve, though single readings can be large; an effect the other way counts as inactive or inconclusive. Potency is read from the fitted curve at half-maximal effect.

SMILES | GLP1R inv ag | RGS4 inh | PTHR1 agonist | GLP1R ag | HEK293 tox
Cn1c(=O)c2nc(SCC(=O)Nc3ccc(OC(F)(F)F)cc3)n(C)c2n(C)c1=O | 8.0% | -10.7% | i | · | -14.6%
COc1cc(C=O)ccc1OCCCOc1ccccc1[N+](=O)[O-] | 46.1% | -2.4% | -10.7% | 8.0% | -10.4%
COc1ccc(CNCCC(c2ccc(OC)cc2)c2ccccc2OC)cc1 (stereo not given) | 10µM* | 5.0%[56.9 µM] | -0.4% | 5.5% | ?
Cc1nn(-c2ccc(Br)cc2)c(=O)c2ccccc12 | ? | -5.9% | i | 9.6% | 0.0%
Cc1nc2c3ccccc3nc(NNC(=O)CCC(=O)NCCC(C)C)n2n1 | 16.1% | -19.6% | -4.0% | 3.2% | 7.4%
CC1(c2ccc(OC(F)F)cc2)NC(=O)N(CC(=O)Nc2ccc(OC(F)F)cc2)C1=O (stereo not given) | 10µM* | 3.7% | -18.6% | 1.5% | 5.3%
COc1cccc(CN(C)Cc2nc(Cc3ccccc3Cl)no2)c1 | ? | -23.4% | -34.7% | 5.2% | 5.3%
C/C(=C\C(=O)c1ccc(Br)cc1)NNC(=O)c1ccc(O)cc1 | 4.47µM* | 9.9% | 24.8% | -6.7% | ?
CN1CCc2c(n(CC(O)CNCc3ccccc3)c3ccccc23)C1=O (stereo not given) | ? | -10.7% | -1.5% | -3.7% | -9.6%
COc1cc(CN2CCC(C(=O)NC(c3ccc(F)cc3)c3ccc4ccccc4n3)CC2)cc(OC)c1 (stereo not given) | 2.82µM* | · | i | -0.5% | -10.6%
O=C(CCl)N1N=C(c2ccco2)CC1c1cccs1 (stereo not given) | 0.0% | -40.4% | -5.7% | -21.4% | ?
N#Cc1ccc(Cl)cc1NC(=O)COC(=O)c1cccc(S(=O)(=O)N2CCOCC2)c1 | -10.1% | -4.6% | -18.1% | 6.0% | 0.8%
O=C(c1ccc(CN2CCc3ccccc3C2)cc1)N1CCCCC1 | ? | -16.8% | i | -5.4% | 1.1%
CN(Cc1ccc(Cl)c(Cl)c1)C(=O)c1cccc(S(=O)(=O)N2CCN(Cc3ccccc3)CC2)c1 | 11.2µM* | -2.8% | -36.9% | 3.7% | -4.8%
CC(=O)c1cccc(NC(=O)c2cnn3ccccc23)c1 | -12.6% | 5.2% | i | 8.2% | 0.8%
Cc1ccsc1CN(C(=O)c1ccc(OCC(C)C)cc1)C1CCS(=O)(=O)C1 (stereo not given) | -16.4% | 2.2% | -5.5% | · | 0.4%
COc1ccc(C(=O)NN/C(C)=C/C(=O)C(F)(F)C(F)(F)C(F)(F)F)cc1 | 5.01µM* | 19.3% | i | -2.7% | -28.0%
S=C(NCc1cccs1)Nc1cc(Cl)cc(Cl)c1 | 8.91µM* | -6.4% | -16.1% | 1.1% | ?
COc1ccc(-c2cc(-n3c(C(F)(F)F)nc4ccccc43)n(CCC#N)n2)cc1 | 10µM* | 16.0% | i | 0.3% | -3.9%
Cc1cc(N)n2ncc(-c3ccc(F)cc3)c2n1 | 3.9% | -21.8% | -31.1% | 8.1% | -11.6%
Cc1cc(N2CCC(C(=O)Nc3ccc(F)cc3)CC2)nc(-c2ccccc2)n1 | 10µM* | -6.7% | -25.1% | -10.6% | -23.4%
C#C[C@]1(O)CC[C@H]2[C@@H]3CCC4=Cc5oncc5C[C@]4(C)[C@H]3CC[C@@]21C | 46.3% | 5.8% | -77.7% | 26.1% | 4.2%
CNS(=O)(=O)c1cn(CC(=O)Nc2ccc(OC)c(Cl)c2)cc1S(=O)(=O)NC | 5.8% | 4.0% | i | · | 3.4%
COc1ccccc1NC(=S)NCCc1ccc(Cl)cc1 | 5.01µM* | 14.1%[11.4 µM] | -8.8%[57.5 µM] | 4.2% | 7.7%
O=C(Cc1cccc2ccccc12)NC(NC(=S)Nc1ccccc1Cl)C(Cl)(Cl)Cl (stereo not given) | 4.47µM* | -44.8% | -23.7% | -15.8% | -17.1%
SMILES | GLP1R inv ag | RGS4 inh | PTHR1 agonist | GLP1R ag | HEK293 tox
Cc1cc(C)c(-c2csc(NC(=O)c3cc([N+](=O)[O-])ccc3N3CCOCC3)n2)c(C)c1 | 8.91µM* | 9.4% | -25.2% | 8.2% | -11.9%
O=C(CN1CCN(Cc2ccccc2)CC1)Nc1ccccc1-c1ccccc1 | 2µM* | 14.1% | i | 15.5% | -19.6%
O=c1c2ccccc2sc2c(CO)ccc(NCCN3CCCCC3)c12 | 10µM* | ? | i | -13.3% | 7.94µM*
COc1ccc(Cn2ccc3nc(C)c(C(=O)Nc4ccc(OC)cc4)cc3c2=O)cc1 | -17.6% | -25.8% | -7.5% | · | -7.7%
CCCNC(=O)C1(C)CCCN(C(=O)c2cc(F)cc(F)c2)C1 (stereo not given) | 17.8% | · | i | -6.8% | 1.7%
COc1ccc(Cl)cc1NC(=O)CN(C)C(=O)Cc1ccc2c(c1)CCC2 | ? | 14.7% | i | 11.1% | -1.0%
CCc1ccccc1N1CSC2=C(C#N)C(c3cc(OC)c(OC)cc3OC)CC(=O)N2C1 (stereo not given) | 3.4% | ? | 1.58µM* | 11.2% | -0.5%
Cc1nn(Cc2c(Cl)cccc2Cl)c(C)c1NC(=O)CCCn1nc([N+](=O)[O-])c(Cl)c1C | 2.51µM* | 16.7% | -11.7% | 9.2% | -3.0%
Cc1onc(-c2c(F)cccc2Cl)c1C(=O)OCC(=O)c1c[nH]c2ccccc12 | 8.91µM* | 12.8% | i | 8.7% | -0.6%
CCOn1c(=O)c(-c2cccc(Br)c2)[n+]([O-])c2ccccc21 | 5.6% | -29.9%[56.9 µM] | -13.8% | 24.0% | -4.0%
CCC(C)c1ccc(O)c(NC(=S)NC(=O)c2cccs2)c1 (stereo not given) | 8.91µM* | · | -2.9% | 9.1% | -14.2%
Cc1ccc(NC(=O)C2(C)CCN2C(=O)c2ccccc2CCc2ccccc2)cc1C (stereo not given) | 2.82µM* | · | i | 2.1% | -5.2%
N#Cc1c(-c2ccccc2)c(-c2ccccc2)nn(CC(=O)NNC(=O)Nc2ccccc2)c1=O | ? | -23.9% | i | -13.9% | ?
CCOC(=O)c1c(NC(=O)CNC2CCCCC2)sc(C)c1C | 3.98µM* | 16.9% | -16.8% | 19.7% | 26.9%
C=C1C(=O)O[C@@H]2[C@H]1CC[C@H](C)[C@]1(O)CCC(=O)[C@@]21C | 8.91µM* | 2.1% | -27.5% | -6.5% | ?
C#CCN(C[C@@H]1[C@@H](OC(=O)Nc2cccs2)[C@@H](OC(=O)Nc2cccs2)Cn2c(=O)ccc(=O)n21)S(=O)(=O)c1ccc(C)cc1 | 2.82µM* | · | -54.2% | -7.8% | ?
Cc1nc2nc(C)n(CCN3CCOCC3)c(=O)c2c(-c2cccc([N+](=O)[O-])c2)c1C(=O)CCCCCCCCCCN1CCC(c2ccccc2)(c2ccccc2)CC1 | 2.82µM* | -15.4% | i | -9.4% | ?
COc1ccc(NC(=S)NC(NC(=O)c2cccc(Cl)c2)C(Cl)(Cl)Cl)c([N+](=O)[O-])c1 (stereo not given) | ? | -10.4% | -9.1%[57.5 µM] | -3.2% | -25.1%
CC1(C)CC(NC(=O)c2ccccc2C(=O)NC2CC(C)(C)NC(C)(C)C2)CC(C)(C)N1 | 4.9% | 3.1%[11.4 µM] | -21.4% | 0.0% | 2.0%
CN1CCN(C2Cc3cc(Cl)ccc3Sc3cc(F)ccc32)CC1 (stereo not given) | 5.01µM* | -23.6% | i | 6.5% | ?
